Pf growth 48h – inhibits P. falciparum growth in the first generation, 48 h; hit rate 5.9% among 310,000; P. falciparum luciferase growth in erythrocytes, 48 h; Potency, µM (doses to about 28.7 µM), usual class: inhibitors; AID 504832
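Compounds are pin-transferred into medium, infected erythrocytes (2% hematocrit, 0.1% parasitemia final) are added, and plates sit one parasite generation at 37 C in 5% CO2. Detection reagent is then added and luminescence measured.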
Pf growth 96h – P. falciparum growth inhibition at 96 hour, primary screen for plastid delayed-death inhibitors. Potency, µM (doses to about 28.7 µM), usual class: inhibitors. P. falciparum luciferase reporter growth, 96 h. AID 504834. hit rate 6.9% among 320,000
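96 h incubation, 37 C, 5% CO2, of luciferase-reporter P. falciparum-infected RBCs (2% hematocrit, 0.05% parasitemia final) with test compounds; endpoint luminescence.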
AMA1-RON2 inh – disrupts binding of P. falciparum AMA1 to RON2. AID 720542. hit rate 0.2% among 360,000. Potency, µM (titrated, usually from 58.2 µM), usual class: inhibitors. AlphaScreen AMA1-biotinylated RON2 peptide binding; note: nearly all actives have a fitted effect of over 45% in size
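AMA1 (3D7) with his tag at 25 nM final met compounds first, then biotinylated RON2 peptide at 25 nM; detection used donor plus acceptor beads, 10 µg/mL apiece, read by AlphaScreen after 30 min at room temperature.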
HCV inhibitor – HCV inhibition | Huh7.5.1 HCVcc-Cre infection, luciferase reporter, 44 h | Potency, µM (top dose mostly 41.8 µM), most hits filed as inhibitors | hit rate 3.4% among 340,000 | AID 651820
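HCVcc-Cre virus at an moi near 0.5 was added right after compound to cells cultured 4 h from seeding (1,000 cells/well). Luciferase activity was determined 44 h later, 15 min after substrate addition at RT.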
A number is an active result; . = inactive; ? = inconclusive; / = not tested or not shown; ! = a repeat was not active; [ ] = dose if it differs, or a comment. Compounds with a hit are over-represented: about 11% of the library has one in this group of screens. Calls come from the whole dose curve; as a rule, active = well fitted curve in the direction sought with a large enough effect; inconclusive = small, poorly fitted or top-dose-only effect, or another doubt; inactive = no such curve, though single readings can be large; an effect the other way counts as inactive or inconclusive.

SMILES | Pf growth 48h | Pf growth 96h | AMA1-RON2 inh | HCV inhibitor
CCN(CC)C(=O)C1CCCN(Cc2cccc(F)c2)C1 (stereo unspecified) | / | . | . | .
Cc1cc(S(=O)(=O)Nc2ccc(C(=O)NCC(c3ccccc3)N(C)C)cc2)ccc1F (stereo unspecified) | . | 10µM | . | .
O=C1CCCN1CCCNCCCn1cnc2c(OCc3ccccc3)ncnc21 | / | / | . | .[8.37 µM]
CC1(C(=O)NS(=O)(=O)C2CC2)CCCN(C(=O)c2ccco2)C1 (stereo unspecified) | / | / | . | /
COC(=O)c1[nH]c2ccc(C)cc2c1NC(=O)CN1CCCc2ccccc21 | 4.15µM | 2.33µM | . | ?
COc1cc2c(cc1NC(=O)c1cccc(Br)c1)CCCC2 | . | ? | . | 7.08µM
CN(C)CCNC(=O)COc1ccc(C23CC4CC(CC(C4)C2)C3)cc1 | .[5.75 µM] | . | . | 11.2µM
CN1CCC(N(C)S(=O)(=O)c2ccc(NC(=O)COc3ccc(F)cc3Cl)cc2)CC1 | ? | ? | . | ?
COc1ccc(CC(=O)OCC(=O)NC2CCCC(C)C2C)cc1 (stereo unspecified) | / | / | . | .
CCc1ccc(-c2nc(CS(=O)CC(=O)NCCCN3CCC(C)CC3)c(C)o2)cc1 (stereo unspecified) | ? | . | . | ?
COc1ccc(/C=N/N=C/c2ccc(OC)c(OC)c2)cc1OC | 3.7µM | . | . | .
CC[N+](C)(CC)CCOC(=O)C(O)(c1ccccc1)C1CCCCC1 (stereo unspecified) | 11.7µM! | 13.1µM! | . | .[8.37 µM]
COCCN=C1Sc2nc3ccc(C)cc3cc2CN1Cc1cccs1 | . | ? | . | .
C/C(CCC(C)C)=N\Nc1cc(C)c2ccccc2n1 | ? | 16.5µM | . | .
COc1cccc(C(=O)NC2CCCC2)c1 | . | 4.7µM | . | .
CCN(CC)CC#CCOC(=O)[C@@](O)(c1ccccc1)C1CCCCC1 | ? | 12µM | / | /
N#Cc1ccc(S(=O)(=O)NCC(=O)OCC(=O)N2CCCC2=O)cc1 | . | . | . | .
COc1ccc(/C=N/n2cnnc2)cc1COc1ccccn1 | . | 2.1µM | . | .
Cc1ccc(NC(=O)c2ccco2)c(NC(=O)c2cccs2)c1 | . | / | . | 11µM
O=S(=O)(c1ccc2c(c1)C(=NO)c1cc(S(=O)(=O)N3CCCCC3)ccc1-2)N1CCCCC1 | 8.3µM | ? | . | 5µM
COc1ccc(S(=O)(=O)N(C)C[C@H]2Oc3c(NC(=O)NC(C)C)cccc3C(=O)N([C@H](C)CO)C[C@@H]2C)cc1 | / | / | . | .
O=C(CSc1nnc(-c2ccccn2)n1Cc1ccccc1)NC1CCCC1 | 8.3µM | ? | . | .
COc1ccc(NC(=O)CN(C)S(=O)(=O)c2ccc3c(c2)n(C)c(=O)c(=O)n3C)cc1 | . | . | . | .
C=CCCC(=O)N1C[C@H]2CON(C)[C@H]2C[C@H]1c1cccc(N2CCOCC2)c1 | / | / | . | /
COc1ccc(NS(=O)(=O)c2cc([N+](=O)[O-])ccc2N/N=C/c2c(C)[nH]c3ccccc23)cc1 | / | / | . | 11µM
SMILES | Pf growth 48h | Pf growth 96h | AMA1-RON2 inh | HCV inhibitor
Cc1ccc([C@H]2C[C@@H](O)[C@H](n3cc(C4CC4)nn3)CN2C(=O)c2cccs2)cc1 | / | / | . | /
CC1CN(CCCCSc2ccccc2)CC(C)O1 (stereo unspecified) | . | . | . | .
O=C(CCN1C(=O)C2C3CC(C(Br)C3Br)C2C1=O)OCC(=O)c1cccc([N+](=O)[O-])c1 (stereo unspecified) | . | . | . | .
Cc1nn(-c2ccccc2)c(C)c1/C=N\NS(=O)(=O)c1ccc(Cl)cc1 | / | . | . | .
CCCN(C(=O)COC(=O)CC1CCCCC1)c1c(N)n(Cc2ccccc2)c(=O)[nH]c1=O | 8.3µM | ? | . | .
Cc1cccc(COCC(Cc2ccccc2)N2CCN(C(=O)c3cc(Cl)cc(Cl)c3)CCC2=O)c1 (stereo unspecified) | ? | 14.7µM | . | .[8.37 µM]
Cc1cc(C(=O)N/N=C/c2cc(Br)cc([N+](=O)[O-])c2O)c2ccccc2n1 | . | . | 35µM | .
CCCNS(=O)(=O)c1cc(CN2C(=O)c3cccnc3C2=O)ccc1OC | . | ? | . | .
C=CCn1c(=O)/c(=C2/Sc3ccccc3N2CC)s/c1=C1/C(=O)NN=C1C | 14.7µM | . | / | /
Cc1ccsc1/C=C/c1ccc2cccc(O)c2n1 | / | . | . | 12.6µM
Cc1c(NC(=O)c2cc(-n3cnnc3)ccc2Cl)cccc1-c1nc2ccccc2s1 | . | . | . | ?
CC1CCCCC1N(C)C1CCN(C(=O)CNC(=O)/C=C/c2cccc(Cl)c2)CC1 (stereo unspecified) | ? | . | . | ?
Cc1ccccc1Nc1nc(-c2sc(NC(=O)c3ccco3)nc2C)cs1 | 12µM | ? | . | ?
CC(C)NCC(O)c1ccc(N)c(C#N)c1 (stereo unspecified) | . | 12µM | / | /
CN(C)S(=O)(=O)N1CCC(Oc2ccc(C(=O)NCC(C)(C)CO)cc2)CC1 | . | 1.7µM | . | .
CN1CCN(c2ccc(S(=O)(=O)C(F)(F)F)cc2[N+](=O)[O-])CC1 | . | ? | . | .
CCN(CC)S(=O)(=O)c1cc(NC(=O)C(C)OC(=O)c2[nH]c(C)c(C(C)=O)c2C)ccc1C (stereo unspecified) | 3.7µM | ? | . | ?
O=C(O)CC1S/C(=N/N=C/C2CC=CCC2)NC1=O (stereo unspecified) | . | 5.9µM | . | .
Cc1ccc(C[n+]2c(-c3ccc(C)cc3)cc(-c3ccc(C)cc3)cc2-c2ccc(C)cc2)cc1 | 0.329µM | ? | . | 2.24µM
COC(=O)C1=C(c2ccc(Cl)c(C(F)(F)F)c2)C[C@@H]2CC[C@H]1N2C(=O)NCCOc1ccccc1 | 11.7µM | 4.65µM | . | ?
CCOC(=O)C1(C)CCN1C(=O)CSc1ccccc1 (stereo unspecified) | / | / | . | /
Cc1c(OC(C)C(=O)NCc2ccncc2)ccc2c3c(c(=O)oc12)CCCC3 (stereo unspecified) | ? | 9.3µM | . | ?
CO[C@@H]1CN(C)C(=O)c2ccc(NC(=O)c3ccccc3F)cc2OC[C@@H](C)N(CC2CCOCC2)C[C@@H]1C | / | / | . | /
Cc1ccc(CNC(=O)c2cc3cc(Br)ccc3oc2=N)cc1 | . | . | . | .
CN1CCN(c2ccc(S(C)(=O)=O)cc2[N+](=O)[O-])CC1 | . | 12µM | . | .
SMILES | Pf growth 48h | Pf growth 96h | AMA1-RON2 inh | HCV inhibitor
COC(=O)c1[nH]c2cccc(Cl)c2c1NC(=O)CN1CCCCC1C (stereo unspecified) | ? | 4.15µM | . | .
CCOC(=O)N1CCC(=C2c3ccc(Cl)cc3CCc3cccnc32)CC1 | 12µM | 10µM! | . | ?
Cc1ccc(Nc2nc(-c3sc(NC(=O)c4ccco4)nc3C)cs2)cc1 | 9.3µM | ? | . | ?
O=C(O)C(O)(c1ccccc1)C1CCCCC1 (stereo unspecified) | . | ? | . | .
Cc1ccc(S[C@@H](CCN2CC[C@H](NC(=O)OCc3ccccc3)CCC2=O)c2ccccc2)cc1 | . | ? | . | 12.6µM
O=C(COC(=O)c1ccccc1C(=O)c1ccc(Cl)c([N+](=O)[O-])c1)NC1CCCCCC1 | / | . | . | 13µM
COc1cc(NC(=O)c2cc(-n3cnnc3)ccc2Cl)cc(OC)c1 | . | 13µM | . | .
CCOC(=O)c1csc(NC(=O)c2ccc3c(c2)OCCO3)n1 | . | . | . | 14.1µM
CCOC(=O)NN1C(=O)c2ccccc2NC1C (stereo unspecified) | . | . | . | .
O=C(C1CCCN(Cc2ccccc2)C1)N1CCCCC1 (stereo unspecified) | / | ? | . | .
CCOC(=O)C1=NNC(C(=O)c2ccc(Cl)cc2)C1c1ccc(OC)cc1 (stereo unspecified) | ? | 13.1µM | . | ?
